Only a selection was taken, and hits are over-represented in it overall.
KDM5B inhibitor = inhibitors of human KDM5B histone demethylase; KDM5B demethylase, FDH-coupled NADH fluorescence (FDH is formaldehyde dehydrogenase); Q9UGL1; 220,000 tested, 2.6% active; Potency, µM (top dose mostly 57.7 µM), usual class: inhibitors; active = well fitted inhibition curve with a large enough effect; note: 0% is about no effect; nearly all actives have a fitted effect of over 70% in size
Target sequence (Q9UGL1 whole entry, looked up): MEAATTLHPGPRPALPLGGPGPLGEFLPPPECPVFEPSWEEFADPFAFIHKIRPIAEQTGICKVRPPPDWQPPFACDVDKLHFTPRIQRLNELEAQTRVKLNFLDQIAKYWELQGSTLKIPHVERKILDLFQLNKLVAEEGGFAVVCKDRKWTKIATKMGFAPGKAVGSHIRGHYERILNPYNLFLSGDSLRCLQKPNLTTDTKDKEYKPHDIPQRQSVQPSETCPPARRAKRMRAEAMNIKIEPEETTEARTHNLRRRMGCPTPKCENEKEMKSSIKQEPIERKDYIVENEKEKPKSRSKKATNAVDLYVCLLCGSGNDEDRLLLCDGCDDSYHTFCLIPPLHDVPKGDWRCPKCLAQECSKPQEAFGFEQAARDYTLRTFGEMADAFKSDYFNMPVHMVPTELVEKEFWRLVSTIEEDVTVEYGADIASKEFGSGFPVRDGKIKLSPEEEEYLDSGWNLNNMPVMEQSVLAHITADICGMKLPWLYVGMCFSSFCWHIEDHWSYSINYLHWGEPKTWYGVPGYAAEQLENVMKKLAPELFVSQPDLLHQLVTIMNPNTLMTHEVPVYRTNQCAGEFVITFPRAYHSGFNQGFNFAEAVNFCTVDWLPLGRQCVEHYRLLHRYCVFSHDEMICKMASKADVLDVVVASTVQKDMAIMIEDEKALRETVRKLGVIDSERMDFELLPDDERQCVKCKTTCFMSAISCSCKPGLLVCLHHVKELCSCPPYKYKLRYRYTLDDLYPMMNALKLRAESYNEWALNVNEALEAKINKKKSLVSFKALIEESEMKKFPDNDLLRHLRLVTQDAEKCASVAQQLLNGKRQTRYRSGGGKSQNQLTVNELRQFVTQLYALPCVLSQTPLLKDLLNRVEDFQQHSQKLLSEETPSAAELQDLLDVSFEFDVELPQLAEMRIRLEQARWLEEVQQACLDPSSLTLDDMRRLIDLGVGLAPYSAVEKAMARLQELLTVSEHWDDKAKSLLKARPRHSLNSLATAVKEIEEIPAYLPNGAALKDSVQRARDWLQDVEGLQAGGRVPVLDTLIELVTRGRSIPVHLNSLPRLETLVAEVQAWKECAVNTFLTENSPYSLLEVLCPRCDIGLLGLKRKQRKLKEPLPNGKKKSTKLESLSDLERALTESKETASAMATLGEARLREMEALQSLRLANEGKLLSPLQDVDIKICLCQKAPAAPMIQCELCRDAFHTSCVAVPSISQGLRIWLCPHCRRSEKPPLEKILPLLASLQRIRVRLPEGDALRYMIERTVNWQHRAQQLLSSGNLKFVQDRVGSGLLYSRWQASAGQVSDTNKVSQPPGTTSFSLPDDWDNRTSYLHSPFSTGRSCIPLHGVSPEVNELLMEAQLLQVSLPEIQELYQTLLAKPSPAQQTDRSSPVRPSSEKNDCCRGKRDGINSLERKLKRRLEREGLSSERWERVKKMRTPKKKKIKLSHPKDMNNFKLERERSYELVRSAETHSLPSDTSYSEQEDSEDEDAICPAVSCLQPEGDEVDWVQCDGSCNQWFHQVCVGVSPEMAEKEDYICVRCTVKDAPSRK
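qHTS format, multiple compound concentrations. Buffer 50 mM HEPES pH 7.5/0.01% Tween-20; 200 nM KDM5BΔAP final; 10 min compound preincubation; substrate-mix levels 12.5 µM peptide, 25 µM α-KG, 0.25 mM NAD⁺; 30 min RT; ΔRFU.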
The depositor's hits bear a star; i = inactive. Potency is the fitted concentration of half-maximal effect.

SMILES | KDM5B inhibitor
Cc1cn2nc(C(=O)NCc3ccccc3C(F)(F)F)cc2c(N2CCCC2)n1 | 14.1µM*
COC(=O)c1ccccc1-c1ccc(C=C(C#N)C#N)o1 | i
Cc1[nH]c2ccccc2c1C(=O)CN1C(=O)CC2(CCCCC2)C1=O | i
CC(C)c1ccccc1NC(=S)NCCc1ccc(Cl)cc1Cl | i
CN1CC(=O)N(c2cccc(F)c2)Cc2c1ncnc2N1CCOCC1 | i
O=C(Nc1ccc(Cl)cn1)c1cccc(OCc2ccccc2)c1 | i
Cc1cccc(NC(=O)N2CCC(CCNS(=O)(=O)c3c(C)cc(C)cc3C)CC2)c1 | i
O=C(Nc1nccs1)c1ccc2c(c1)OCCN(CCC(F)(F)F)C2 | i
Cc1cc(F)ccc1NC(=O)c1cnc(-c2ccc(F)cc2)nc1-c1ccncc1 | i
O=C1Nc2ccc(Br)cc2C(=O)N2CCN(C(=O)c3cccnc3)C[C@H]12 | i
COc1ccccc1CC(=O)N1CCc2nn(C)c(=O)n2CC1 | i
COc1cccc(CC(=O)N2CCCn3nc(C)c(-c4cccnc4N4CCOCC4)c32)c1 | i
O=C(c1ccncc1)N1CCC(c2nnc3n2CCNC3)CC1 | 35.5µM*
COc1ccc(C2(C(=O)N3CCN(c4ccccn4)CC3)CCOCC2)cc1 | 79.4µM*
Cc1ccc(-c2cc(C(=O)N3CCSCC3)c3cnn(C)c3n2)c(C)c1 | i
COc1cc(CCC(=O)Nc2ccc3oc(-c4ccc(Cl)cc4)cc(=O)c3c2)on1 | i
CCc1cccc2c(C3=CCN(C(=O)c4ccccc4)CC3)c[nH]c12 | i
O=C1CCCCC(Cc2ccccc2)(C(=O)NCc2ccc(F)cc2)N1 (configuration not stated) | i
CC(C)NC(=O)c1ccc2c(c1)C1(CCN(CC3CC3)C1)CN2Cc1ccccc1 (configuration not stated) | 28.2µM*
N#Cc1c(/N=C/c2c(F)cccc2Cl)sc2c1CCCC2 | i
CN(C)c1cccc(C(=O)NCC2CCN(c3cc(-c4ccccc4)[nH]n3)CC2)c1 | 25.1µM*
COc1cccc(-c2cc3c(=O)n(CCNC(=O)c4ccc(C(C)(C)C)cc4)ccn3n2)c1 | 25.1µM*
CC1(C)CC(=O)C2=C(C1)NC(Nc1nc3ccccc3o1)=NC2c1cccc(Cl)c1 (configuration not stated) | i
CC(C)n1cnnc1-c1nn(C)c2c1CN(C(=O)c1n[nH]c3ccccc13)CC2 | i
COc1ccc(C2=C(O)C(=O)N(Cc3cccnc3)C2c2ccccc2F)cc1 (configuration not stated) | i
SMILES | KDM5B inhibitor
Fc1ccc(-c2noc(-c3nnn4c3COC(c3ccc(Cl)cc3)C4)n2)cc1 (configuration not stated) | i
COc1ccc(-c2cnc3n[nH]c(-c4ccc(F)cc4C)c3n2)cc1OC | 31.6µM*
O=C(c1cnc2ccccn12)N1CCc2c(nc(-c3ccccc3)[nH]c2=O)C1 | i
Cc1cccc(N2CCN(S(=O)(=O)c3c(C)nc4scc(C)n4c3=O)CC2)c1C | i
COC1CCC12CCN(C(=O)c1cccs1)CC2 (configuration not stated) | i
CC(=O)Nc1ccc(C(=O)N(CCc2ccccc2)Cc2ccccc2)s1 | i
COc1nccnc1NC1CCN(C(=O)c2ccccc2)CC1 | 31.6µM*
CC(C(=O)Nc1ccc(C#N)cc1)n1nnc(-c2ccc(F)cc2)n1 (configuration not stated) | i
NC(=O)COc1ccc(/C(Cc2ccccc2)=N/O)c(O)c1 | i
CN1c2cccnc2CN(CC2CCCCC2)CC[C@H]1CO | 28.2µM*
COc1ccccc1-c1[nH]nc2ncc(C(=O)N3C[C@@H](C)O[C@@H](C)C3)nc12 | i
O=C(NCc1cccs1)c1ccc2c(c1)N(Cc1ccccc1)C(=O)CS2=O (configuration not stated) | i
Cc1cc2cc(-c3c(C)noc3C)nc(NCc3ccccc3)c2o1 | i
c1ccc(-c2noc(-c3cncnc3Nc3ccc4c(c3)OCCO4)n2)cc1 | i
COc1ccc(C)cc1NC(=O)c1ccc(-n2cccn2)cc1 | i
CN(C)c1ccc(C(=O)N2CCN3C(=O)c4cc(Br)ccc4NC(=O)[C@H]3C2)cc1 | i
COc1ccc(OCC(=O)Nc2ncc(-c3ccc(OC)nc3)c3c2OCC3)cc1 | i
Cc1noc(-c2ccn3c(CNC(=O)C(C)c4ccccc4)nnc3c2)n1 (configuration not stated) | 28.2µM*
O=C(NC1CCCCCCC1)c1cc(-c2ccc(Cl)c(Cl)c2)nc2ccccc12 | i
O=C(O)/C=C\C(=O)NC(Cc1ccccc1)C(=O)O (configuration not stated) | i
O=C(NC1CCOC2(CCOCC2)C1)c1ccc(Cl)s1 (configuration not stated) | i
C#CCN1CCC(C(=O)NCCN2CCCCCC2)CC1 | i
O=C(Nc1cccc(F)c1)[C@@H]1C[C@H](c2ccc(F)cc2)N([S+](=O)([O-])C2CC2)C1 | i
NC(=S)NCCc1ccccc1 | i
CN1CCN(C(=O)c2cccs2)CC12CCNC(=O)CC2 (configuration not stated) | i
SMILES | KDM5B inhibitor
O=C(O)c1cc(NCc2ccc(-c3ccccc3)cc2)ccc1N1CCOCC1 | i
O=C(N[C@@H]1CN(c2ccncn2)C[C@H]1CO)c1ccco1 | i
Cc1ncccc1C(=O)N[C@@H]1CN(c2ncccn2)C[C@H]1CO | 20µM*
CCn1c(CCCOc2ccc(Cl)cc2C)nnc1SCc1ccc(Cl)cc1 | i
Cc1noc(C)c1-c1cc2c(cc(-c3ccccc3)n2C)c(Nc2ccncn2)n1 | 35.5µM*
CC(C)NC(=O)c1ccc(Cl)c(Cl)c1 | i
NC1(C(=O)O)CCC(c2ccccc2)CC1 (configuration not stated) | i
CCCCCCCCCCCCc1ccc(-c2ccc(CC)cn2)cc1 | i
CN(C)c1cccc(NC(=O)Cc2c[nH]c3ncc(-c4cccnc4)cc23)c1 | i
COCCCNC(=O)c1c(C)noc1-c1cc(OC)c(OC)c(OC)c1 | 31.6µM*
O=C(CCc1c[nH]c2ccccc12)NCC(=O)N1CCCCCCNC(=O)CC1c1ccccc1 (configuration not stated) | i
O=C(NC1CC(c2cc(N3CCC(O)C3)ncn2)C1)c1ccoc1 (configuration not stated) | i
Cc1ccc(CNC(=O)c2nc(SCc3ccccc3F)ncc2Cl)cc1 | i

Screening results: PubChem BioAssay, National Center for Advancing Translational Sciences (NCATS)
